Screens (PubChem BioAssay)
RTF Ca sens inh – cardiac RTF calcium desensitization; actives 0.12% (n = 340,000); inhibition, % at 7.15 µM; IANBD-labeled cardiac RTF, Ca2+ fluorescence; P19429+P45379;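 active = inhibition above the mean inhibition of all tested compounds plus 3 SD, cut at about 17% in these data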;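 note: assay run at fixed EC70 calcium of 1.6 mM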
Keap1 Nrf2 FP – disrupts human Keap1 binding to Nrf2 peptide. Q14145. Keap1 Kelch-Nrf2 peptide fluorescence polarization, 1536-well. inhibition, % at 9.4 µM. actives 0.15% (n = 340,000). AID 504523; in the data active = inhibition above about 12%;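 note: human Keap1 Kelch domain with fluorescein labeled Nrf2 9mer peptide probe; 0% = neutral control wells and 100% = peptide positive control; higher means more block of Keap1 binding to Nrf2 peptide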
Target sequence (Q14145 whole entry, looked up, the tested form may be a part): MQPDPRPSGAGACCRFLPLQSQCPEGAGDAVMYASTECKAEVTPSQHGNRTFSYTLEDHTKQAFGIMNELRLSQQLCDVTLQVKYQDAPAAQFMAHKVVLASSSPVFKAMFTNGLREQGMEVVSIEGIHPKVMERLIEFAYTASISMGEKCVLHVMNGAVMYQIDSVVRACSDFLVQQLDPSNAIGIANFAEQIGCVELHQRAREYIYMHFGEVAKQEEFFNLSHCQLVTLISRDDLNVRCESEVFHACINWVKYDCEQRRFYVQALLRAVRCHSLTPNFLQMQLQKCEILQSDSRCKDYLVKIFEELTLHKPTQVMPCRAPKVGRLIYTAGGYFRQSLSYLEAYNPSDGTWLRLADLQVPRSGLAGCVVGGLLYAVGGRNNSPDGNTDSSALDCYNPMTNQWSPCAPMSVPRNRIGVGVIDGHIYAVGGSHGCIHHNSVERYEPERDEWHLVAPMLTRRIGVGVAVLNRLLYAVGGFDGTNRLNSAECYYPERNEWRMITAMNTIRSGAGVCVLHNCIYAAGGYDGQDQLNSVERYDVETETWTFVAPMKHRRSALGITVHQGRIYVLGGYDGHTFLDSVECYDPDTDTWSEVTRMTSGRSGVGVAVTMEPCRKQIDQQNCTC
LANA DNA inh – blocks KSHV LANA C-terminal domain binding to DNA. MBP-C-LANA/FAM-LBS DNA binding, fluorescence polarization. inhibition, % at 9 µM. actives 0.078% (n = 340,000). AID 504423;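 active = highest replicate inhibition at or above 60% at 9 µM, even if other replicates fall short; inactive = all replicates below 60% inhibition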;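 note: 0% = neutral control wells and 100% = 4 µM acridine orange control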
LANA-H2A inh – blocks KSHV LANA binding to histone H2A/H2B; cell-free LANA-H2A/H2B peptide, fluorescence polarization; Q9QR71; actives 0.6% (n = 320,000); inhibition, % (concentration not given with the values); AID 2629; in the data active = inhibition mostly above about 10%, no sharp cut-off; inactive = mostly below about 6.7%
RTF Ca sens act – increases calcium sensitivity of human cardiac regulated thin filaments; P19429+P45379; IANBD-labeled TnC RTF fluorescence at EC20 calcium; 0% EC20 calcium, 100% full calcium; activation, % at 7.2 µM; actives 0.24% (n = 340,000); AID 493008;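 active = activation above the mean over all tested compounds plus 3 SD, cut at about 30% in these data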;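 note: rise in fluorescence read as greater calcium sensitivity of cardiac thin filaments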
Active calls of the source: *; i = inactive; . = not tested or not shown; + = active, no number; ! = not confirmed by another sample. Most compounds without a hit are left out; they make up all but 0.99% or so of the library.

SMILES | RTF Ca sens inh | Keap1 Nrf2 FP | LANA DNA inh | LANA-H2A inh | RTF Ca sens act
CCN1C(=O)/C(=C/C=C2/SCCN2C)SC1=S | -128 | -7 | -1 | 1 | 136*
COCCC1CCCCN1C(=O)c1cccc(OC2CCN(S(C)(=O)=O)CC2)c1 (stereo unspecified) | 3 | 4 | 1 | 17* | 5
O=C(N/N=C/c1ccco1)c1cc(=O)[nH]c2ccccc12 | -9 | -1 | 0 | 16* | -2
Cc1ccc(O)c(N=Cc2cc(Cc3ccccc3)cc([N+](=O)[O-])c2O)c1 | 11 | 0 | -1 | . | -11
O=C(CNC(=O)N1CC(=O)Nc2ccccc21)NCc1cccc(Cl)c1 | -3 | -10 | 1 | -4 | -5
Cc1ccc(S(=O)(=O)Nc2ccccc2C(=O)N2CCN(C)CC2)cc1 | -2 | 2 | 1 | 102* | -3
COc1cccc(CNC(=O)Cn2cc3c(n2)CCCCC3)c1 | -6 | -3 | 4 | 3 | -3
Cc1nc(C2CC(=O)OC23CCCCC3)cs1 (stereo unspecified) | -3 | -5 | 1 | -5.5* | 2
CN1CCN(C2=CC3=CC(=C(C#N)C#N)CCC3CC2)CC1 (stereo unspecified) | i | -465 | -71 | . | +
CCN1CCCC1CNC1=NCCCCC1 (stereo unspecified) | -12 | -3 | -1 | 0 | -3
O=S(=O)(O)c1ccc(N2N=C(c3ccccc3)CC2c2ccccc2)cc1 (stereo unspecified) | -9 | 0 | 2 | 6 | -4
Cc1ccc(CNC(=O)C2CCC(=O)N(CCc3ccccc3)C2)s1 (stereo unspecified) | -2 | -2 | -2 | 18* | -1
CC(=O)N(C)c1ccc(NC(=O)N2CCOCC2)cc1 | -3 | -3 | -2 | 0 | 3
COc1ccc(Nc2nc3ccccc3c(=O)[nH]2)cc1 | -2 | 1 | 2 | 21* | 2
O=C(OCc1c(F)cccc1Cl)c1cc([N+](=O)[O-])ccc1N1CCOCC1 | -21 | -4 | 1 | -2 | 0
Cc1ccc(N2CC(C(=O)N3CCN(Cc4ccc5c(c4)OCO5)CC3)CC2=O)cc1 (stereo unspecified) | -2 | -4 | 0 | 52* | 5
CCn1c(O)c(/C=N/NC(=O)c2ccncc2)c(=O)n(CC)c1=S | -88 | -159 | -10 | . | 97*
COc1ccccc1C1C(C(=O)c2sc(C)nc2C)=C(O)C(=O)N1CCN1CCOCC1 (stereo unspecified) | -3 | -12 | -1 | 17* | -1
O=C(NCc1ccccc1)c1nc2c(nnn2Cc2cccc(Cl)c2)c(=O)[nH]1 | -10 | -1 | 0 | 1 | -1
C=Cc1ccc(C(=O)N2CCCC(Nc3ccc4c(c3)OCCO4)C2)cc1 (stereo unspecified) | -4 | -1 | 0 | . | 1
Cc1nc(-c2ccccn2)nc(SCC(=O)c2ccc(F)cc2)c1Cl | -1 | -2 | 0 | -1 | -3
O=C(Nc1ccc(N2CCOCC2)c(Cl)c1)c1ccc(F)cc1 | -7 | -2 | 1 | 1 | 3
O=C(O)C1CSC(c2ccc(O)c([N+](=O)[O-])c2)N1 (stereo unspecified) | 7 | -1 | 1 | . | -3
Cc1occc1C(=O)N1CCCC(CCC(=O)NCc2ccc(F)c(F)c2)C1 (stereo unspecified) | -5 | -4 | -1 | 4 | 2
CN1C(C(=O)Nc2ccccn2)=C(O)c2sccc2S1(=O)=O | 8 | 0 | 2 | 39*! | 0
COCCn1c(SCC(=O)c2c(N)n(C3CC3)c(=O)[nH]c2=O)nnc1-c1ccc(Cl)cc1 | 5 | 2 | -2 | + | -7
COc1ccc(C2C(C(=O)c3ccco3)=C(O)C(=O)N2CC2CCCO2)cc1OC (stereo unspecified) | -1 | -4 | -1 | 19* | -7
Nc1c(C(=O)NCC2CCCO2)sc2nc3c(c(-c4ccco4)c12)CC/C3=C\c1ccco1 (stereo unspecified) | 25* | -4 | 1 | . | 11
COC(=O)c1cccc(NC(=O)Nc2ccc(Cl)cc2)c1 | . | -1 | -2 | 1 | .
Cc1cc(O)c(C=O)c2c1C(=O)Oc1c(CO)c(O)c3c(c1O2)C(O)OC3=O (stereo unspecified) | 30* | 47* | 118* | -2 | -29
